Rows were chosen to be rich in hits. Some 1.4% of all compounds tested hit in one or more screens of this group.
PriA SSB inh: blocks PriA binding to SSB C-terminal tail. AlphaScreen SSBct-PriA binding, biotinylated peptide. inhibition, % at 33 µM. 430,000 tested, 0.6% active. AID 1272365; in the data active means inhibition mostly above about 37%, no sharp cut-off; inactive means mostly below about 20%
Mtb hypoxia rep: reduces hypoxia-regulated biosensor signal in M. tuberculosis; M. tuberculosis hypoxia-regulated fluorescent reporter, fluorescence; fluorescence inhibition, % (test concentration not listed); 300,000 tested, 0.1% active; AID 1159583; in the data active means fluorescence inhibition mostly above about 23%, no sharp cut-off; inactive means mostly below about 17%
Sa RN4220 lethal: kills Staphylococcus aureus RN4220. S. aureus RN4220 growth, OD600, 16 h. inhibition, % (concentration not given with the values). 330,000 tested, 0.33% active. AID 1259311; in the data active means inhibition above about 85%
ugtP null kill: growth inhibition of S. aureus ugtP deletion strain; S. aureus RN4220 ugtP deletion, OD600 growth, 16 h; growth inhibition, % (no concentration beside the values); 330,000 tested, 0.54% active; in the data active means growth inhibition above about 68%
CCHFV vOTU inh: CCHFV vOTU protease inhibition; Pep-AMC fluorescence; inhibition, % at 11.5 µM; 370,000 tested, 0.55% active; AID 651958; in the data active means inhibition above about 30%
Numbers stand for hits; . = inactive; / = no result shown; + = active, no number.

SMILES	PriA SSB inh	Mtb hypoxia rep	Sa RN4220 lethal	ugtP null kill	CCHFV vOTU inh
O=c1oc2cc(Oc3c([N+](=O)[O-])cc(C(F)(F)F)cc3[N+](=O)[O-])ccc2c2c1CCCC2	.	.	.	94	.
O=C1NC(=S)S/C1=C\C=C\c1ccc([N+](=O)[O-])o1	.	/	99.6	100.1	.
CCC(C(=O)Nc1nc(-c2ccccn2)cs1)c1ccccc1 (centres undefined)	100	/	/	/	/
CCn1c(O)c(C2=c3ccccc3=NC2=O)c2cc(Br)ccc21	.	.	99.8	100.7	.
Cc1cc(NCCCn2ccnc2)n2ncc(-c3ccc(Cl)cc3)c2n1	42.6	/	.	91.1	.
COc1cnc(-c2ccccn2)nc1Oc1cccc(Cl)c1	.	.	.	.	.
CC(C)(C)c1ccc(NC(=O)COC(=O)c2ccc([N+](=O)[O-])s2)cc1	.	.	.	100	.
S=C(Nc1ccc2nccnc2c1)N1CCCCCC1	.	/	/	/	/
CC1CCCCC1=NNC(=S)NCCc1ccccc1 (centres undefined)	43.9	.	.	.	/
OCC#CCSc1nnc(-c2ccccc2Br)o1	.	41	.	.	.
Cc1ccc2[nH]c3c(=O)n(CCC(=O)NCCC4=CCCCC4)cnc3c2c1	.	/	/	/	/
CNCC(CC1CCCCC1)NCC(Cc1ccccc1)NCCC12CC3CC(CC(C3)C1)C2 (centres undefined)	/	/	100	101	/
CN(C)c1ccc(C(=O)Nc2nnc(-c3ccc(Cl)cc3)o2)cc1	.	.	.	.	.
CN(CC#CCNC(=O)Nc1ccccc1F)Cc1ccccc1	.	/	/	/	/
Cc1ccc(NN=Cc2cccnc2)cc1	.	.	.	.	/
CCOC(=O)Nc1sc(NS(=O)(=O)c2ccccc2)nc1C	.	.	.	.	.
COc1ccc(CNC(=O)c2ccc(OC)nn2)cc1	.	/	/	/	/
CC(=O)c1ccc(NC(=O)c2ccc3nc(-c4ccco4)c(-c4ccco4)nc3c2)cc1	.	/	.	.	/
Cc1nn(C)c(C)c1C(=O)N1CCC(c2cc(C(=O)Nc3ccccc3F)n[nH]2)CC1	.	/	/	/	/
O=S(=O)(NCCSC1CCOCC1)c1ccccc1Br	.	/	/	/	/
O=C(NCc1ccc(C(O)c2cccs2)s1)Nc1ccccc1 (centres undefined)	.	/	/	/	/
Cc1c(C(=O)O)sc2nc(SCC(=O)c3cc(C(C)(C)C)c(O)c(C(C)(C)C)c3)[nH]c(=O)c12	.	/	/	/	/
COc1ccc(-c2cnc(SCCNC(=O)c3ccccc3Br)[nH]2)cc1	.	/	/	/	/
O=C(CSc1cccc2cccnc12)N/N=C/c1cccc(O)c1	+	/	/	/	.
O=C(CSc1nccn1-c1ccc(F)cc1)Nc1ccc(Br)cc1	60	/	/	/	/
SMILES	PriA SSB inh	Mtb hypoxia rep	Sa RN4220 lethal	ugtP null kill	CCHFV vOTU inh
Oc1ccc(CN2CCC(Cc3ccccc3)CC2)c2cccnc12	62.1	.	.	.	.
Oc1c(Cl)cccc1Cc1cc(Cl)cc(Cl)c1O	.	.	99.8	99.9	.
CCCN1CCCc2cc(CCNC(=O)C(=O)NCC)ccc21	.	/	/	/	/
O=C(NCCCN1CCN(CCCNC(=O)c2ccccc2F)CC1)c1ccccc1F	61.3	.	.	.	.
Cc1oc2c(c1C(=O)c1ccc(Cl)cc1)C(=O)C(=O)c1ccccc1-2	.	/	/	/	.
COc1ccc(OC)c(Nc2nc(CC(=O)Nc3ccc4c(c3)OCCO4)cs2)c1	33	/	/	/	/
CC(C)CS(=O)(=O)Nc1ccc2c(c1)CCCN2C(=O)c1ccccc1	.	/	/	/	/
Cn1c(/C=C(\C#N)c2nc3ccccc3s2)ccc1-c1cccc(Cl)c1	.	/	/	/	/
Fc1ccc(Nc2nc(NCCCn3ccnc3)nc3nc[nH]c23)cc1	29.0	/	/	/	/
NC1=NCC(c2ccccc2)N1CC1CCCCC1 (centres undefined)	/	.	.	.	/
O=C1COc2cc(Cl)ccc2N1Cc1nc(-c2cccc(C(F)(F)F)c2)no1	.	/	/	/	/
O=C(c1ccccc1)N1CCCc2cc(NS(=O)(=O)CCOc3ccccc3)ccc21	35	/	/	/	/
Cc1c(Cl)cccc1NC(=O)c1ccncc1	.	/	/	/	/
Oc1cccc2c(NC(=S)Nc3ccc(OC(F)F)cc3)cccc12	54.1	.	.	.	.
Cc1cccc(NC(=O)Nc2ccc(CN3CCN(c4ccccn4)CC3)cc2)c1	41	/	/	/	/
O=C(NCc1cccs1)Nc1ccn2nccc2c1	.	/	/	/	/
O=C(NN=Cc1ccccn1)c1cc(-c2ccc(Br)cc2)nc2ccccc12	/	.	.	.	/
Cc1[nH]n(C(N)=S)c(=O)c1N=Nc1cccc(C(F)(F)F)c1	.	.	.	.	.
CCC(C)Sc1cc(-c2nc3ccc(C)cn3c2NCc2ccccc2)ccc1OC (centres undefined)	38.8	.	.	.	.
COc1cc(C(=O)Nc2ccc(Nc3ccccc3)cc2)cc(OC)c1OC	43.1	.	.	.	.
CN1CC[C@@]2(C)c3cc(O)ccc3N(C)C2O1 (some centres undefined)	.	/	/	/	/
O=c1ccn(-c2nc(-c3ccccc3)sc2-c2ccccc2)c(=O)[nH]1	.	/	/	/	/
CCCCCCCn1c(=O)c(C(=O)Nc2cnccn2)c(O)c2ccccc21	.	/	98.2	97.6	.
O=c1cc(-c2ccccn2)[nH]c(-c2ccccn2)c1	96.0	/	/	/	/
Cc1ccc(C)c(C(=O)CSc2cccc3cccnc23)c1	108	/	/	/	/
SMILES	PriA SSB inh	Mtb hypoxia rep	Sa RN4220 lethal	ugtP null kill	CCHFV vOTU inh
O=S1(=O)C=C(Sc2nnc(-c3ccccc3)o2)c2ccccc21	.	/	92.6	90.7	/
CCc1nc(C)cn1S(=O)(=O)c1ccc([N+](=O)[O-])cc1	.	.	97.4	94.3	.
CCc1ccc(S(=O)(=O)N2CCN(c3ccc(-c4cccnc4)nn3)CC2)s1	.	/	/	/	/
COc1ccc2c(c1OC)C(=O)N(c1ccn(Cc3ccc(Cl)cc3)n1)C2	.	/	/	/	/
CCc1ccc(/C=C/C(=O)c2cc(Br)ccc(=O)c2O)cc1	.	.	100	95	.
COCCCNC(=S)NN=Cc1ccc(O)cc1O	46.3	.	.	.	/
CCCCNC(=S)NN=C1CCCCc2ccccc21	.	.	.	.	/
Cc1ccccc1NC(=S)NN=Cc1ccc(O)cc1O	49.9	.	.	.	/
CC(=O)c1ccc(N2CCN(C(=O)c3ccc(-c4ccccc4)cc3)CC2)cc1	.	.	.	.	.
O=C(NC1CC(=O)N(C2CC2)C1)c1ccsc1 (centres undefined)	.	/	/	/	/
NCC1(O)CCOCC1	.	/	/	/	/
CC(C)CNC(=O)c1c(N)n(Cc2ccc3c(c2)OCO3)c2nc3ccccc3nc12	.	.	.	.	.
Cc1ccc(C2CC=C(C(=O)O)C(c3ccccc3)N2S(=O)(=O)c2ccc(C)cc2)cc1 (centres undefined)	/	.	.	.	/
c1ccc(-c2nc3nonc3nc2-c2ccccc2)cc1	.	.	97.4	98.3	.
Cc1cc(Br)ccc1NC(=O)CSc1cccc2cccnc12	82.4	/	/	/	/
